# Screens as filed in PubChem.
# Hits are enriched below; roughly 0.98% of the tested compounds scored in any of these assays.
# Keap1 Nrf2 FP: disrupts human Keap1 binding to Nrf2 peptide; Q14145; inhibition, % at 9.4 µM; 0.15% of 340,000 active; AID 504523; Keap1 Kelch-Nrf2 peptide fluorescence polarization, 1536-well; in the data active = inhibition above about 12%;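 note: human Keap1 Kelch domain with fluorescein labeled Nrf2 9mer peptide probe; higher means more block of Keap1 binding to Nrf2 peptide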
# EBV gp42 inh: EBV gp42 inhibition; 0.42% of 220,000 active; inhibition, % (tested at 21.74 µM); Fluorescence polarization binding assay, mP read-out; Q1HVG2; in the data active = inhibition above about 50%
# RTF Ca sens inh: cardiac RTF calcium desensitization; inhibition, % at 7.15 µM; P19429+P45379; IANBD-labeled cardiac RTF, Ca2+ fluorescence; 0.12% of 340,000 active;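 active = inhibition above the mean inhibition of all tested compounds plus 3 SD, cut at about 17% in these data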;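 note: assay run at fixed EC70 calcium of 1.6 mM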
# RTF Ca sens act: increases calcium sensitivity of human cardiac regulated thin filaments | 0.24% of 340,000 active | P19429+P45379 | AID 493008 | activation, % at 7.2 µM | IANBD-labeled TnC RTF fluorescence at EC20 calcium; 0% EC20 calcium, 100% full calcium;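 active = activation above the mean over all tested compounds plus 3 SD, cut at about 30% in these data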;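 note: rise in fluorescence read as greater calcium sensitivity of cardiac thin filaments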
# C-LANA FP: KSHV C-LANA DNA binding inhibition | inhibition, % at 9 µM | MBP-C-LANA/FAM-LBS DNA binding, fluorescence polarization | AID 504423 | 0.078% of 340,000 active;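 active = highest replicate inhibition at or above 60% at 9 µM, even if other replicates fall short; inactive = all replicates below 60% inhibition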
# E coli Lon inh: E. coli protease La inhibition; P0A9M0; purified E. coli Lon protease, fluorescence polarization; inhibition, % at 7.94 µM; 0.42% of 360,000 active; in the data active = inhibition above about 13%, passing the limit was not always enough
# Target sequence (P0A9M0 whole entry, looked up): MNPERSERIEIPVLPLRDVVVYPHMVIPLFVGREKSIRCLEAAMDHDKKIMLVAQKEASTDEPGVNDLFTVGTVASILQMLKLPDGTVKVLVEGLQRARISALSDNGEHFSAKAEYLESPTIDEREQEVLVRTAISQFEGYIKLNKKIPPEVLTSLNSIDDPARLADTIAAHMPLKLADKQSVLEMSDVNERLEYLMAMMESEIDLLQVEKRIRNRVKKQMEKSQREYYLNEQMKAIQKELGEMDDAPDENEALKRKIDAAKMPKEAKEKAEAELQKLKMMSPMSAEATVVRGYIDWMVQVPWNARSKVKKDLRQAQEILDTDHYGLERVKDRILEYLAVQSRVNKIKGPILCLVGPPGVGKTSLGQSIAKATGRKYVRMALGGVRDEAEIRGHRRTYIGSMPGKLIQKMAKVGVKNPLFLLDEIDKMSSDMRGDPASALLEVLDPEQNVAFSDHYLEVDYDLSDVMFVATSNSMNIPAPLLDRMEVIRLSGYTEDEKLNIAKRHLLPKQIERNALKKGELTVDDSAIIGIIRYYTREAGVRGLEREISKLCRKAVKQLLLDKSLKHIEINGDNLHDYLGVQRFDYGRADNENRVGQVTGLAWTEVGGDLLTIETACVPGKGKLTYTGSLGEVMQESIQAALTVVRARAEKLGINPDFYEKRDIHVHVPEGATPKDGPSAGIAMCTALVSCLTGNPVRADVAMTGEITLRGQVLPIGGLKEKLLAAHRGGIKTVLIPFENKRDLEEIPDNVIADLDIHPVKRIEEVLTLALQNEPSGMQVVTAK
# E coli Lon conf: confirmation of E. coli Lon protease inhibitors; shares compounds with E coli Lon inh; purified E. coli Lon, fluorescence polarization; inhibition, % at 7.94 µM; 31% of 1,400 active; AID 602230; in the data active = inhibition above about 16%
# A number is an active result; i = inactive; nt = no result given; + = active, no number.
SMILES,Keap1 Nrf2 FP,EBV gp42 inh,RTF Ca sens inh,RTF Ca sens act,C-LANA FP,E coli Lon inh,E coli Lon conf
CCCCc1c(Cc2ccccc2)ncn1CCc1ccccc1OC,nt,nt,nt,nt,nt,i,nt
c1ccc(-c2noc(C34CC5CC(CC(C5)C3)C4)n2)cc1,i,i,i,i,i,i,nt
Cc1cc(Br)cn2c(Cc3ccsc3)c(C3CCCCC3)nc12,nt,nt,nt,nt,nt,50,53
COC(=O)CN(c1nc(C)c(Br)c(OC)n1)S(=O)(=O)c1ccc(C)cc1,i,i,i,i,i,i,nt
O=C1C2=C(SCCS2)C(=O)N1CCCO,i,117,i,i,i,41,55
COc1ccccc1N(CC(=O)NC1CCCC1)C(=O)CCC(=O)Nc1ccccn1,i,nt,i,i,i,18,i
COc1ccccc1NC(=O)CSc1nncn1-c1ccccc1,i,nt,i,i,i,i,nt
O=C(NC1CCCC1)c1ccc(COc2ccccc2Br)o1,i,nt,i,i,i,i,nt
CCCn1c(C(C)Nc2nc(C)cs2)nc2cc(Cl)c(Cl)cc21 (configuration not stated),i,nt,i,i,i,116,i
COc1cccc(C(=O)N2CCC2(C)C(=O)NC(C)C)c1 (configuration not stated),nt,nt,nt,nt,nt,i,nt
O=C(CN1C(=O)NC2(CCCCC2)C1=O)Oc1ccc2c(C(F)(F)F)cc(=O)oc2c1,i,nt,i,i,i,54,33
CC(=O)C1=C(C)NC(SCC(=O)c2ccc(Cl)cc2)=C(C#N)C1CC(C)C (configuration not stated),i,i,i,i,i,i,nt
COc1ccc(C2=Nc3ccccc3C2(O)CCN2C(=O)c3ccccc3C2=O)cc1 (configuration not stated),i,nt,i,i,i,i,nt
O=C(Cn1ccc2ccccc2c1=O)NCC(=O)N1CCN(c2ccc(F)cc2)CC1,i,nt,i,i,i,23,i
O=C(CSc1nnc(Cc2cc(=O)[nH]c(=O)[nH]2)n1-c1ccccc1)NCC1CCCO1 (configuration not stated),i,i,i,i,i,i,nt
CCc1ccc(NC(=O)CSCc2nc(N)nc(Nc3ccccc3CC)n2)cc1,i,i,i,i,i,i,nt
Cc1cc(C(C)(C)C)oc1C(=O)N(CC(=O)NC1CCCC1)Cc1ccccc1Cl,i,i,i,i,i,133,i
COc1cccc(C=NN2CCCCCC2)c1OC,i,nt,i,i,i,i,nt
N/C(=N\OC(=O)c1ccc(Cl)cc1)c1ccccn1,i,i,i,i,i,i,nt
S=C(Nc1ccc2nc(-c3ccccn3)c(-c3ccccn3)nc2c1)N1CCOCC1,i,i,i,i,i,20,i
CC1CCc2sc(C(=O)N(C)CC(=O)Nc3cccc(F)c3)cc2C1 (configuration not stated),i,nt,i,i,i,16,i
O=C(Nc1cccc(NC(=O)c2ccco2)n1)c1ccco1,i,nt,i,i,i,i,nt
CC(=O)Nc1cc(-c2cccc(F)c2)cn2c(-c3ccccc3)cnc12,nt,nt,nt,nt,nt,i,nt
C=CCN(c1nc(C)c(Br)c(OC)n1)S(=O)(=O)c1ccc(C)cc1,i,nt,i,i,i,49,i
O=C(Nc1ccc2c(c1)OCO2)c1cc(C2CCCCN2C(=O)c2ccc3c(c2)CCO3)on1 (configuration not stated),nt,nt,nt,nt,nt,i,nt
SMILES,Keap1 Nrf2 FP,EBV gp42 inh,RTF Ca sens inh,RTF Ca sens act,C-LANA FP,E coli Lon inh,E coli Lon conf
CCOP(=O)(OCC)C(NC(=O)c1cc([N+](=O)[O-])cc([N+](=O)[O-])c1)C(F)(F)F (configuration not stated),i,i,i,i,i,21,24
CC12CCCCN1CCCc1c2[nH]c2ccccc12 (configuration not stated),i,i,i,i,i,22,i
O=c1[nH]c(-[n+]2ccc3ccccc3c2)c(/C=N/N=C(\[O-])c2ccccc2)s1,i,nt,i,i,i,43,i
N=C1/C(=C/c2cccn2Cc2ccc(F)cc2)C(=O)N=C2SC=CN12,i,i,i,i,i,i,nt
COc1ccc(N(C)C(=O)c2cc3c(s2)-c2ccc(Cl)cc2S(=O)(=O)C3)c(OC)c1,i,nt,i,i,i,20,i
O=C(NCCc1ccc(F)cc1)c1coc(=O)c(Br)c1,i,nt,i,i,i,i,nt
CCOC(=O)N1CCN(Cc2nc3ccc([N+](=O)[O-])cc3c(=O)n2-c2ccccc2F)CC1,i,nt,i,i,i,18,i
O=C(Cn1ccc2ccccc2c1=O)NCCC(=O)N1CCN(c2ccccc2)CC1,i,nt,i,i,i,i,nt
COc1ccc(S(=O)(=O)Nc2ccc(F)cc2)cc1N(C)S(=O)(=O)c1ccc(Cl)cc1,i,i,i,i,i,16,41
Cc1ccc(-c2ccccc2NC(=O)CS(=O)CC(=O)Nc2ccc(C)c(Cl)c2)o1 (configuration not stated),i,nt,i,i,i,114,16
Cc1ccc(-n2c(C)cc(C(=O)CN3CCOCC3)c2C)cc1C,i,i,i,i,i,i,nt
Cc1ccccc1/C=C/c1cc[n+](C)cc1,i,i,i,i,i,i,nt
OCc1c[nH]c(=S)n1CCOc1cccc(C(F)(F)F)c1,i,nt,i,i,i,i,nt
Cc1sc2ncn(CC(=O)NCC(=O)N3CCN(c4ccccc4F)CC3)c(=O)c2c1C,i,nt,i,i,i,19,i
CCCN1C(=O)/C(=C/c2c(NCCCOC(C)C)nc3c(C)cccn3c2=O)SC1=S,i,i,i,i,i,i,nt
O=C(COC(=O)c1ncc(Cl)c(Cl)c1Cl)Nc1ccc(Cl)cn1,i,nt,i,i,i,i,nt
CCOC(=O)C1CCCN(C(=O)Cc2c(C(=O)O)[nH]c3ccccc23)C1 (configuration not stated),i,i,i,i,i,24,21
Cc1cc(Br)cn2c(Cc3ccsc3)c(-c3ccc(F)cc3)nc12,nt,nt,nt,nt,nt,25,i
COc1ccc(S(=O)(=O)N2C3CCC2CC(NC(=O)NC2CCCCC2)C3)cc1 (configuration not stated),i,i,i,i,i,82,i
Cn1c(CNC(=O)Nc2cccc(Cl)c2)nnc1SCc1ccccc1,i,i,i,i,i,15,i
CC(C)CN(CCCNC(=O)CN1C(=O)COc2ccc(S(=O)(=O)N3CCOCC3)cc21)CC(C)C,i,nt,i,i,i,i,nt
CCc1ccccc1Nc1nc(N)nc(CSc2nnc3ccccn23)n1,i,i,i,i,i,62,i
CCOC(=O)/C(=C/c1ccc(OC(=O)c2ccncc2)cc1)C(C)=O,i,i,i,i,i,i,nt
N#Cc1c(N)sc(=S)c2c1CCCC2,i,i,i,i,i,16,i
CCCC1=NN2C(=N)/C(=C\c3ccc(OCCOc4ccc(NC(C)=O)cc4)c(OC)c3)C(=O)N=C2S1,i,nt,i,i,i,i,nt
